# This is a sample that favours compounds with a hit; in the whole collection about 2.2% have one here.
# BaF3 parental – counter-screen for JAK2V617F inhibitors: parental Ba/F3 viability inhibitors; CellTiter-Glo ATP luminescence; inhibition, % at 5.6 µM; 220,000 compounds, 1.1% hits; AID 1486;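 active = inhibition above a per-campaign cutoff, the mean inhibition of all tested compounds plus 3 SD, cut at about 27% in these data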;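 also: 0% = DMSO wells and 100% = JAK Inhibitor I control wells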
# Ba/F3 V617F tox – lowers viability of Ba/F3 cells expressing EpoR and JAK2V617F; 220,000 compounds, 1.1% hits; AID 1446; inhibition, % at 5.6 µM; ATP luminescence;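 active = inhibition above the campaign mean plus 3 SD over all tested compounds, cut at about 24% in these data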;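 also: cytokine-independent growth of Ba/F3 cells driven by EpoR plus mutant JAK2; 0% = DMSO-treated cells and 100% = JAK inhibitor I control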
# IEC-6 tox – kills IEC-6 intestinal cells in KLF5 counter-screen | IEC-6 cytotoxicity, luminescence viability | inhibition, % at 5 µM | 290,000 compounds, 0.78% hits; in the data active = inhibition above about 22%;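 also: 0% = plate median of test compound wells and 100% = cytotoxic reference compound wells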
# APP 5UTR inh – APP translation inhibition. AID 1285. inhibition, % at 2 µM. SH-SY5Y APP 5'UTR-luciferase reporter, luminescence. 190,000 compounds, 0.82% hits;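 active = inhibition above a set limit, derived from the sample mean plus 3 SD, cut at about 45% in these data; inconclusive = one replicate passes the limit while the other fails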
# KLF5 inhibitor – suppresses KLF5 promoter-driven expression. DLD-1 KLF5 promoter-luciferase reporter, luminescence. inhibition, % at 5 µM. AID 1700. 290,000 compounds, 0.23% hits;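 active = inhibition above a per-plate limit of that plate's mean compound inhibition plus 3 SD, cut at about 60% in these data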;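 also: 0% = DMSO wells and 100% = LY294002 at 200 µM; higher means less KLF5 promoter-driven luciferase light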
# aSyn 5UTR inh – MLPCN primary screen, SNCA 5' untranslated region; alpha-synuclein 5'UTR reporter, inhibitor activity; inhibition, % (tested at 7.5 µM); 300,000 compounds, 0.82% hits; AID 1813; in the data active = inhibition above about 60%; inconclusive = no clear call, values can overlap the other calls;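 also: H4 neuroglioblastoma cells stably carrying SNCA 5'UTR luciferase fusion; 0% = DMSO wells and 100% = positive control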
# * marks the source's active call; other numbers are inactive results; u = inconclusive; x = no result given.
SMILES,BaF3 parental,Ba/F3 V617F tox,IEC-6 tox,APP 5UTR inh,KLF5 inhibitor,aSyn 5UTR inh
CCN(CC)C1=NC(=[N+](CC)CC)c2ccccc21,66*,80*,-1,1,9,-21
COc1ccc(CNC(=O)/C=C/c2ccc3[nH]cc(CCN(C)C)c3c2)cc1,x,x,x,x,x,-13
Cc1ccc(-c2cc(-c3ccc(C)cc3)[n+](-c3ccccc3)c(-c3ccc(C)cc3)c2)cc1,x,x,x,x,x,76*
Cc1ccc(NP(=O)(Oc2ccccc2F)Oc2ccccc2F)cc1,66*,-2,-7,0,-12,9
CN(C)C(Cc1ccccc1)C(=O)c1ccc(-c2ccccc2)cc1 (stereo not drawn),6,1,0,x,-15,-31
Cc1cc(OCC(=O)NC(Cc2ccc(Cl)cc2)C(=O)O)c2c3c(c(=O)oc2c1)CCCC3 (stereo not drawn),x,x,0,x,-12,-4
Cc1nc2cc(-c3ccc(Cl)cc3)nn2c(C)c1CCC(=O)N1CCC2(CC1)OCCO2,4,0,0,50*,-21,x
CCOC(=O)C1CCN(C(C)C(=O)c2c(C)[nH]c3cc(C)ccc23)CC1 (stereo not drawn),8,2,6,-3,1,-7
O=c1c2ccccc2nc(CSc2ncnc3nc[nH]c23)n1-c1ccccc1,32*,9,10,-6,4,20
CCOC(=O)c1cccc(-[n+]2c(-c3ccccc3)cc(-c3ccccc3)cc2-c2ccccc2)c1,x,x,x,x,x,8
COC(=O)CSC1=NP(=S)(SCC(=O)OC)N2CCCC2=C1C#N (stereo not drawn),78*,0,-3,0,-9,-7
CSC1=NP(=S)(SC)N2CCCC2=C1C#N (stereo not drawn),4,0,1,-3,-5,5
CN(C(=O)CNC(=O)OCc1ccccc1)c1ccc(Br)cc1C(=O)c1ccccc1Cl,15,10,3,80*,7,17
Cc1ccccc1C1=NCC(=O)N(CC(=O)N2CCCCC2)c2sc(C)c(C)c21,6,1,-1,-2,-1,15
Cc1ccc(OCCSC2=NN2c2cc(C)nc(N)n2)cc1,-1,-2,2,4,-26,19
CCOc1ccc(Cl)cc1CNCCc1ccccc1F,63*,29*,0,x,-31,-1
O=[N+]([O-])c1cc(Cl)c(O)c(-[n+]2c(-c3ccccc3)cc(-c3ccccc3)cc2-c2ccccc2)c1,x,x,-8,x,-12,-8
CC(C)N1CC=C(c2c[nH]c3ccccc23)CC1,65*,87*,-4,3,-3,0
O=c1[nH]sc2cc(F)ccc12,-1,28*,1,6,-10,-38
COCCNC(=O)Cn1cc(C=C2C(=O)NC(=O)NC2=O)c2ccccc21,x,x,-6,x,-3,-7
CC[N+](CC)(CC#CCO)CC#Cc1ccccc1,17,3,-1,-6,-7,-4
Cc1ccccc1-n1c(O)c(/C=C2/C(c3ccccc3)=Nc3ccccc32)c(=O)[nH]c1=O,69*,78*,78*,62*,44,-43
Cn1ncnc2c(=O)n(C)c(=O)nc1-2,x,x,x,x,x,98*
Cc1ccc(-c2cc(-c3ccccc3)cc(-c3ccccc3)[n+]2-c2ccccc2)cc1,x,x,x,x,x,85*
COc1ccc(C(C)=O)cc1CC(C(=O)c1ccc(C)c(C)c1)N(C)C (stereo not drawn),3,-4,2,12,1,8
SMILES,BaF3 parental,Ba/F3 V617F tox,IEC-6 tox,APP 5UTR inh,KLF5 inhibitor,aSyn 5UTR inh
CN(C)c1ccc(-[n+]2c(-c3ccccc3)cc(-c3ccccc3)cc2-c2ccccc2)cc1,94*,101*,71*,45,60,84*
COc1ccc(C(=O)C(Cc2ccccc2)N(C)C)cc1 (stereo not drawn),36*,35*,0,-7,-20,-21
CC(Cc1ccccc1)NC(=O)CCCCC(=O)NC(C)Cc1ccccc1 (stereo not drawn),x,x,-1,x,-5,13
Cc1ccc(-c2cc(-c3ccc(C)cc3)[n+](-c3ccc(C(=O)[O-])cc3)c(-c3ccc(C)cc3)c2)cc1,x,x,x,x,x,83*
N=C(N)c1c(O)n(C2CCCCC2)c(=O)n(C2CCCCC2)c1=O,2,-1,-6,8,5,x
CCOC(=O)c1ccc(-[n+]2c(-c3ccccc3)cc(-c3ccccc3)cc2-c2ccccc2)cc1,x,x,x,x,x,-38
O=c1c2ccccc2nc(CSc2ncnc3nc[nH]c23)n1-c1ccccc1Cl,17,11,5,5,-16,19
O=C(C(=O)N1CCOCC1)c1cn(Cc2ccccc2)c2ccccc12,3,-2,3,10,-17,30
CC(=O)O[C@@H]1/C=C/[C@](C)(O)C[C@@H](C)C/C=C/[C@H]2[C@@H]3O[C@]3(C)[C@@H](C)[C@H]3[C@H](Cc4ccccc4)NC(=O)[C@@]312,x,x,x,x,x,114*
CC/C(=N\NC(=O)c1ccccc1)c1c(O)n(Cc2ccccc2)c(=O)[nH]c1=O,-4,-3,-1,x,-86,-55
CCC(=Nc1cc(OC)ccc1OC)c1c(O)[nH]c(=O)[nH]c1=O,-1,-3,-3,0,-30,71*
CCOC(=O)CCN=Cc1c(O)n(-c2ccc(Br)cc2)c(=O)[nH]c1=O,-1,-2,2,-3,13,-12
O=C(CCn1nc(-c2ccc(Cl)cc2)ccc1=O)N1CCC2(CC1)OCCO2,12,1,-8,-13,-1,16
Cc1cc(OCC(=O)N2CCC(C(=O)O)CC2)c2c3c(c(=O)oc2c1)CCCC3,x,x,-6,x,-33,6
Cn1c(NN=O)nc2ccccc21,4,0,10,75*,-37,u
CN1CCN(Cc2nc3ccccc3n2C)CC1,3,-2,-4,-7,-14,-19
O=C(CNC(=O)OCc1ccccc1)Nc1ccc(Br)cc1C(=O)c1ccccc1Cl,9,3,5,4,-28,21
COc1ccc(CCNCc2ccccc2F)cc1OC,2,-4,1,37,-38,-7
COc1ccc(C(C)=O)cc1CC(C(=O)c1ccc(F)cc1)N(C)C (stereo not drawn),40*,1,-4,-5,-18,-3
C[n+]1c(-c2ccccc2)cc(-c2ccc(Cl)cc2)cc1-c1ccccc1,30*,46*,8,-6,-2,0
CCOP(=O)(OCC)C(NC(=O)CN1C(=O)c2ccccc2S1(=O)=O)C(Cl)(Cl)Cl (stereo not drawn),4,-3,0,-26,13,-11
COc1ccc(O)c2c(=O)c3c(OC)cc4c(c3oc12)C1C=COC1O4 (stereo not drawn),8,4,30*,x,2,94*
CN1C(=O)CN=C(c2ccccc2Cl)c2cc(Br)ccc21,x,x,2,x,-27,10
CN(C)P(=O)(NC(=O)c1cccn1C)N(C)C,5,-2,-3,8,-26,-12
CCC(=Nc1ccc(OC)cc1OC)c1c(O)[nH]c(=O)[nH]c1=O,7,3,-2,-15,-12,28
